The record followed here is publication PMC7862700, “An all-to-all approach to the identification of sequence-specific readers for epigenetic DNA modifications on cytosine”.

Holding throughout (test): DAPPL (digital affinity profiling via proximity ligation, sequencing); 10 mM Tris-HCl pH 7.5, 50 mM NaCl, 1 mM DTT, 4% glycerol, room temperature, 30 min; GST-TFs on glutathione beads, 16-mer random dsDNA library, 0.1% formaldehyde crosslink after washing; high values mean tight binding
One test concerns the target T1, FLI1 (Homo sapiens, UniProt Q01543 1-452).
T1 sequence: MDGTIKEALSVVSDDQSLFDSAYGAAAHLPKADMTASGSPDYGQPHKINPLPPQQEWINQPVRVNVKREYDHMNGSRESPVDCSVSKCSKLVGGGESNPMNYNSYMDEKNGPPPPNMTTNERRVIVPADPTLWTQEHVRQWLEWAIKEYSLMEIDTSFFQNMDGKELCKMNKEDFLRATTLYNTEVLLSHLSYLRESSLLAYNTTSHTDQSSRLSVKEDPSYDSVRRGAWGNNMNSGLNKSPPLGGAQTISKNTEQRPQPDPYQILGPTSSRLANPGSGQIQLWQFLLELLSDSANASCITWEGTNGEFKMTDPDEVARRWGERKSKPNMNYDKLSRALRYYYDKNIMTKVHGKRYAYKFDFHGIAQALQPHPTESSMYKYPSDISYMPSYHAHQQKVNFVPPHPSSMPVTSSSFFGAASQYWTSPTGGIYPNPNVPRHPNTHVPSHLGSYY
The settings on record: protein: recombinant; tags: N-terminal GST; dsDNA, one strand shown. An outline of the steps:
(§1)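 Beads coated with glutathione captured GST-fused human transcription factors that had been expressed in yeast, and the factors were then given DNA barcodes and pooled with a tag-only sample. The pools were incubated with 200 nmole of a random double-stranded 16-mer DNA library in Tris/NaCl/DTT/glycerol buffer for 30 min at room temperature, washed, crosslinked with 0.1% formaldehyde and proximity-ligated with BsaI/T4 ligase at 37 °C for 1 h. PCR amplification and Illumina NextSeq500 sequencing came last. Binding signal is each hexamer's read frequency for a factor divided by its frequency for the tag-only sample.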

The target of the next test is T2, ELK1 (Homo sapiens, UniProt P19419 1-428).
T2 sequence: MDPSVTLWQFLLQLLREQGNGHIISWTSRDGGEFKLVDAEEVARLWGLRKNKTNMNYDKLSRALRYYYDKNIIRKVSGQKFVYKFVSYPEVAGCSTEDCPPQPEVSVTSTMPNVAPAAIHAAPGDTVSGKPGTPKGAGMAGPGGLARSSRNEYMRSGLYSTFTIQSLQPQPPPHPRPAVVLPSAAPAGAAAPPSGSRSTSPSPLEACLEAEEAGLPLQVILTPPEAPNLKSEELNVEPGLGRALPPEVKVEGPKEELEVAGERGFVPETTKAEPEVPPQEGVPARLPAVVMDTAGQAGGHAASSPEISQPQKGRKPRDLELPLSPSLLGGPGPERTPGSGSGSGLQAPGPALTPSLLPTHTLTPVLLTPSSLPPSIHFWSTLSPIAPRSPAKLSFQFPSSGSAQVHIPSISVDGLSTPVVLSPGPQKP
The settings on record: protein: recombinant; tags: N-terminal GST; dsDNA, one strand shown. An outline of the steps: as §1

The next test has as its target T3, GABPA (Homo sapiens, UniProt Q06546 1-454).
T3 sequence: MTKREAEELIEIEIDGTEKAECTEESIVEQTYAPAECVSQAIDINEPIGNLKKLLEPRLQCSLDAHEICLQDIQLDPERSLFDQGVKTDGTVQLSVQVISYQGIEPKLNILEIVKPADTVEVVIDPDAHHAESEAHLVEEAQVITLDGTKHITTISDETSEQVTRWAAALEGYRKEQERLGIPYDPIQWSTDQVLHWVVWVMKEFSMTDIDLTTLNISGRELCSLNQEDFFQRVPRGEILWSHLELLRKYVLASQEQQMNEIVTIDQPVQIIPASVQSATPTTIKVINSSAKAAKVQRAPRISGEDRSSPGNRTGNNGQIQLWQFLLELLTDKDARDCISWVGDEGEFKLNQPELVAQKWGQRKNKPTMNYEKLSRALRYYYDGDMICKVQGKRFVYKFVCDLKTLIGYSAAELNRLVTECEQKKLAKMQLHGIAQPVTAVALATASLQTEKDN
Conditions: protein: recombinant; tags: N-terminal GST; dsDNA, one strand shown. The essentials:
as §1

The next test deals with T4, ERG (Homo sapiens, UniProt P11308 1-479).
T4 sequence: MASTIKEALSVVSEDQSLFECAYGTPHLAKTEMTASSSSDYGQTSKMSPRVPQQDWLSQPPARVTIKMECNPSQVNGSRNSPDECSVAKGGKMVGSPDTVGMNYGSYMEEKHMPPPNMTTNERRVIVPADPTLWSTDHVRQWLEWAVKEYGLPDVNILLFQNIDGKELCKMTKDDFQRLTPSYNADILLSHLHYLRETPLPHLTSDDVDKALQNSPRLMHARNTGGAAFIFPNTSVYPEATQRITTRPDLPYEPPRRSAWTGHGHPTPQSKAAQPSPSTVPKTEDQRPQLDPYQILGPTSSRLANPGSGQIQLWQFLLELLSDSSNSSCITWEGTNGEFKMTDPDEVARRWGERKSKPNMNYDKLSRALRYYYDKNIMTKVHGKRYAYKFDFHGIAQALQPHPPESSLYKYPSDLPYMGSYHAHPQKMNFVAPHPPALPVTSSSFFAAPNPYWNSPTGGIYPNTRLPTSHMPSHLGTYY
The settings on record: protein: recombinant; tags: N-terminal GST; dsDNA, one strand shown. An outline of the steps: as §1

A further test deals with ELF1 (Homo sapiens, UniProt P32519 1-619). Conditions: protein: recombinant; tags: N-terminal GST; dsDNA, one strand shown. An outline of the steps: as §1
The target of another test is T5, EHF (Homo sapiens, UniProt Q9NZC4 1-300).
T5 sequence: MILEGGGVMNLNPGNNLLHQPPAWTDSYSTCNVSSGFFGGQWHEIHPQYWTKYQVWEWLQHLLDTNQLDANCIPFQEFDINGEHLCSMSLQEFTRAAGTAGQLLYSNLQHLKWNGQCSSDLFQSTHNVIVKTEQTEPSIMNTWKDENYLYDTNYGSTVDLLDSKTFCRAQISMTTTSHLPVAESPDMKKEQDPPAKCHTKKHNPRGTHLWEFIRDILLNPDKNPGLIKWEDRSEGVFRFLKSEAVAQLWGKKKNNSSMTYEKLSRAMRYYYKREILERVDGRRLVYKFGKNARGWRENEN
Conditions: protein: recombinant; tags: N-terminal GST; dsDNA, one strand shown. An outline of the steps:
as §1

The next test concerns the target SPI1 (Homo sapiens, UniProt P17947 1-270). The settings on record: protein: recombinant; tags: N-terminal GST; dsDNA, one strand shown. The essentials: as §1
Another test has as its target SPIB (Homo sapiens, UniProt Q01892 1-262). Conditions: protein: recombinant; tags: N-terminal GST; dsDNA, one strand shown. An outline of the steps:
as §1

The target in another test is T6, ELK3 (Homo sapiens, UniProt P41970 1-407).
T6 sequence: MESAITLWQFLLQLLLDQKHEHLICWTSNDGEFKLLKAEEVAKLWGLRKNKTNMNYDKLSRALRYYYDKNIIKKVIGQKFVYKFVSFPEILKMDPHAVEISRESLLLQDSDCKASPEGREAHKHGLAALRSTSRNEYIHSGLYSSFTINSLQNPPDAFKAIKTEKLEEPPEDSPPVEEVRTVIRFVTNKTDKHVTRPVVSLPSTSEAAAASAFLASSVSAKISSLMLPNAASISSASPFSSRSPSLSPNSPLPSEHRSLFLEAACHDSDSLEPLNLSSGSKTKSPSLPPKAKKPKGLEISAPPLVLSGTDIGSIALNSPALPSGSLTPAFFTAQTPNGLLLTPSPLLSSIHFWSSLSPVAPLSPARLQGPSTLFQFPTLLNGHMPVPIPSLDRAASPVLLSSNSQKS
The settings on record: protein: recombinant; tags: N-terminal GST; dsDNA, one strand shown. The essentials:
as §1

The next test deals with T7, FEV (Homo sapiens, UniProt Q99581 1-238).
T7 sequence: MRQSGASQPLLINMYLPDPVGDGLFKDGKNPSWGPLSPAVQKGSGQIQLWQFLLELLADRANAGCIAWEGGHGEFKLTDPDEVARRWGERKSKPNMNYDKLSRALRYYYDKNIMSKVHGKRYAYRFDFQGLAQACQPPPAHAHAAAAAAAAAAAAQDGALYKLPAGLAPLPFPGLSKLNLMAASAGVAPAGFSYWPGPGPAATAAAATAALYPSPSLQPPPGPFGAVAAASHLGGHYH
The settings on record: protein: recombinant; tags: N-terminal GST; dsDNA, one strand shown. An outline of the steps:
as §1

The next test has as its target ETV5 (Homo sapiens, UniProt P41161 1-510). The settings on record: protein: recombinant; tags: N-terminal GST; dsDNA, one strand shown. The essentials: as §1
The next test has as its target HSF1 (Homo sapiens, UniProt Q00613 1-529). Conditions: protein: recombinant; tags: N-terminal GST; chain copies: 3; dsDNA, one strand shown. An outline of the steps: as §1
The next test deals with T8, SPIC (Homo sapiens, UniProt Q8N5J4 1-248).
T8 sequence: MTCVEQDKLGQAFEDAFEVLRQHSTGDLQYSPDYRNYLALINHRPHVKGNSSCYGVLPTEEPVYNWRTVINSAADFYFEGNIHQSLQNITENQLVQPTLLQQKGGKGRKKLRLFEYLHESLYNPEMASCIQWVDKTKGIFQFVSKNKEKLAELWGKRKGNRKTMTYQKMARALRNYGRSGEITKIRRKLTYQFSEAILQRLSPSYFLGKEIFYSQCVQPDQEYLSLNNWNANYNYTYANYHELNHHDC
The settings on record: protein: recombinant; tags: N-terminal GST; dsDNA, one strand shown. An outline of the steps:
as §1

In a further test the target is ELF4 (Homo sapiens, UniProt Q99607 1-663). Conditions: protein: recombinant; tags: N-terminal GST; dsDNA, one strand shown. The essentials:
as §1

The next test addresses T9, ELF3 (Homo sapiens, UniProt P78545 1-371).
T9 sequence: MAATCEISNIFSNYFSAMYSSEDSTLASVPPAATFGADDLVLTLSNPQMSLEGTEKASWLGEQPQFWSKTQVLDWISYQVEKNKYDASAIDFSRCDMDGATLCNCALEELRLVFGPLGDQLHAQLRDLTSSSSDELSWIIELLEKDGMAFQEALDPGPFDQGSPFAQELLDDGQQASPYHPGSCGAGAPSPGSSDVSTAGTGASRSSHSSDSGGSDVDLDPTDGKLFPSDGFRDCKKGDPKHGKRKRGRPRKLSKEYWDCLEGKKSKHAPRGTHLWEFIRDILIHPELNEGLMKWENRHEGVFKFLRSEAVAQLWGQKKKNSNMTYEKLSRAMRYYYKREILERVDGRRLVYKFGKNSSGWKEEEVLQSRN
The settings on record: protein: recombinant; tags: N-terminal GST; dsDNA, one strand shown. The essentials:
as §1

The target of another test is CRX (Homo sapiens, UniProt O43186 1-299). The settings on record: protein: recombinant; tags: N-terminal GST; dsDNA, one strand shown. An outline of the steps:
as §1

The target of the next test is ETV1 (Homo sapiens, UniProt P50549 1-477). Conditions: protein: recombinant; tags: N-terminal GST; dsDNA, one strand shown. The essentials:
as §1

Chain of SPIB (Q01892 whole entry): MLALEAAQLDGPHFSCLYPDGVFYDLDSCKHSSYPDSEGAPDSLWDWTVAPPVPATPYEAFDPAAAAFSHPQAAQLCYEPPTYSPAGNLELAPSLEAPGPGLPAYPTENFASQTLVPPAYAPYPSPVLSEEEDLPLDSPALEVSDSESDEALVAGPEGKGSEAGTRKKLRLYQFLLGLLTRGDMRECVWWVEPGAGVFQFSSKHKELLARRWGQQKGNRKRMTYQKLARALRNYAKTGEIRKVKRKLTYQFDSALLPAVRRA
Chain of ETV5 (P41161 whole entry): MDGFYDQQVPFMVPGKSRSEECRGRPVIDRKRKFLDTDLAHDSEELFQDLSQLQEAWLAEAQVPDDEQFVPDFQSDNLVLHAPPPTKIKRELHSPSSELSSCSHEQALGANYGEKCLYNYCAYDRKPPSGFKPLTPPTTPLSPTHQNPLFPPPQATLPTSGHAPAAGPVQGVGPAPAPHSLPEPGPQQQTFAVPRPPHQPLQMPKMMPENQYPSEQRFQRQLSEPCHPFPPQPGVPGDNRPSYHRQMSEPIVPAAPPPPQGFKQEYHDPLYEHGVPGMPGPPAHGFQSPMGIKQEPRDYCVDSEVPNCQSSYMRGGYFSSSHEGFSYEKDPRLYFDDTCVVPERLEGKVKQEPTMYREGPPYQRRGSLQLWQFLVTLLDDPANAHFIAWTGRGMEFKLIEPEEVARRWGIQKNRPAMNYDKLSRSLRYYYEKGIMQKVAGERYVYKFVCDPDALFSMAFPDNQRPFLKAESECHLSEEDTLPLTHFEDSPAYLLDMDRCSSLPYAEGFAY
Chain of ELF1 (P32519 whole entry): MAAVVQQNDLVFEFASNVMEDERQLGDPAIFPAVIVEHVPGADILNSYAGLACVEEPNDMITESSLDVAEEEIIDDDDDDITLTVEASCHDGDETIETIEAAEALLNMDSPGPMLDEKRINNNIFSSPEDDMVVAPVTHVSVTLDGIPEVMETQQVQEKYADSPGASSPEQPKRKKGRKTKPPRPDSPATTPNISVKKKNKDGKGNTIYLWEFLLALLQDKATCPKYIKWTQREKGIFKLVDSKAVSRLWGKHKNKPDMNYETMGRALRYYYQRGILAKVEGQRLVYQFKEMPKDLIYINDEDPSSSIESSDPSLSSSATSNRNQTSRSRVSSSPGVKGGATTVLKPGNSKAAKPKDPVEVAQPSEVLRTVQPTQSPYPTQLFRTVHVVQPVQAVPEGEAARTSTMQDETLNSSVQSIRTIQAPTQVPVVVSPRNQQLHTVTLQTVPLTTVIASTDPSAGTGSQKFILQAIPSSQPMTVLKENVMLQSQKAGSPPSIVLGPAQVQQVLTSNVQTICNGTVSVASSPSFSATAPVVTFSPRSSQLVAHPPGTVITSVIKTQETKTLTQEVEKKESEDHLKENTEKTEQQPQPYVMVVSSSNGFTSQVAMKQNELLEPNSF
Chain of HSF1 (Q00613 whole entry): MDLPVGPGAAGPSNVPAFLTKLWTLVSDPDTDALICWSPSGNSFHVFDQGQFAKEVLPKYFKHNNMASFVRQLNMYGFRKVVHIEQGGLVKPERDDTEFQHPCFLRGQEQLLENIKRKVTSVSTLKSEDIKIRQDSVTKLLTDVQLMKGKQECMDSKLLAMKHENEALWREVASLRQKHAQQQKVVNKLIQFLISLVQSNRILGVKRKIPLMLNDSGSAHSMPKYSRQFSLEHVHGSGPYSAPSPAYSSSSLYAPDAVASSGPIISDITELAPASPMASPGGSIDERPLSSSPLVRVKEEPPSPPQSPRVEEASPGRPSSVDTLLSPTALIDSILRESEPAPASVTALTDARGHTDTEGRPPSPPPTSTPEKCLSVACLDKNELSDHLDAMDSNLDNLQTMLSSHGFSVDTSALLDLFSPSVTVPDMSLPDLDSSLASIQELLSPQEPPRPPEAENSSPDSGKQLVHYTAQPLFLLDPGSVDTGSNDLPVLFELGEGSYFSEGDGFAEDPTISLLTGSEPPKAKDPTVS
Chain of ELF4 (Q99607 whole entry): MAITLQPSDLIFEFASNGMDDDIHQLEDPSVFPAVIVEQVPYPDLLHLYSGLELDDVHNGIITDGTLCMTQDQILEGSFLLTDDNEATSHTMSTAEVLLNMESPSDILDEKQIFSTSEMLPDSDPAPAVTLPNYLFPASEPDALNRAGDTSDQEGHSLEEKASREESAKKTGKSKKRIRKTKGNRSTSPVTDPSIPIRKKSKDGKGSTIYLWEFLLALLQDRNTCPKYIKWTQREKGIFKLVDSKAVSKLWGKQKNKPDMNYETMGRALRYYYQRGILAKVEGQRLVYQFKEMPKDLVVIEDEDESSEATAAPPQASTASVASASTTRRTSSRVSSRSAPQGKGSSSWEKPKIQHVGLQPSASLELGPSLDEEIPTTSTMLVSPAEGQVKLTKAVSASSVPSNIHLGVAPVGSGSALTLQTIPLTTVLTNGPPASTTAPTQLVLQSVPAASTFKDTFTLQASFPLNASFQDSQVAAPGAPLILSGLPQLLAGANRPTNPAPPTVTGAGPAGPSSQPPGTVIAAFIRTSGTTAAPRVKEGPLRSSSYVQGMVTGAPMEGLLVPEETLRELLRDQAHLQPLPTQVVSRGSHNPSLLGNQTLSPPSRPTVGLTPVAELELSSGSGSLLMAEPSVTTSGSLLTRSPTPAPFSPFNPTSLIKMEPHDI
Chain of ETV1 (P50549 whole entry): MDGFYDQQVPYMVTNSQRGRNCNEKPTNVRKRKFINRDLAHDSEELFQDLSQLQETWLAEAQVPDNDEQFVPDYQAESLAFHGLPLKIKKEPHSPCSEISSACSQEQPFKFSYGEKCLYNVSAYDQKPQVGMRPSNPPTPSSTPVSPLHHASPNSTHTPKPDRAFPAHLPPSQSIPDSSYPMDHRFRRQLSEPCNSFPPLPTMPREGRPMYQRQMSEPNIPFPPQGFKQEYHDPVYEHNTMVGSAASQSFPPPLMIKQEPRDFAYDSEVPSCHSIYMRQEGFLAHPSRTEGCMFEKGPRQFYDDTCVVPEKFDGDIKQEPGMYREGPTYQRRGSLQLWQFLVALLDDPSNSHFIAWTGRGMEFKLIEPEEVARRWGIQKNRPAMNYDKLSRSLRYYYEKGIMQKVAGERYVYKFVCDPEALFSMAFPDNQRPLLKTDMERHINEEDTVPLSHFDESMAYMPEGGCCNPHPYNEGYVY
Chain of CRX (O43186 whole entry): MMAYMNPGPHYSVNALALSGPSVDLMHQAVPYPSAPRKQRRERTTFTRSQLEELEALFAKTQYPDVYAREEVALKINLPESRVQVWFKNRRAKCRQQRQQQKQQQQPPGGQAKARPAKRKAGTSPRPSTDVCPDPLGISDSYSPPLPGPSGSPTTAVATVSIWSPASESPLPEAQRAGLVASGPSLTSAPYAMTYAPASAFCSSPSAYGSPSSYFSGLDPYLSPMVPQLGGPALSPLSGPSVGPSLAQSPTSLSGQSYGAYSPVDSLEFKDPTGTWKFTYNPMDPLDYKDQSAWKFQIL

Consider CAAGTA, for which the binding signal with FLI1 was 1.09 fold enrichment (6-mer frequency, TF over GST control); with ELK1 it was 1.06 fold enrichment (6-mer frequency, TF over GST control); with GABPA, 1.19 fold enrichment (6-mer frequency, TF over GST control); in the test with ERG, 1.03 fold enrichment (6-mer frequency, TF over GST control); with ELF1, 1.03 fold enrichment (6-mer frequency, TF over GST control); with EHF it was 1.1 fold enrichment (6-mer frequency, TF over GST control). Also, the binding signal with SPI1 was 1.07 fold enrichment (6-mer frequency, TF over GST control); with SPIB, 1.01 fold enrichment (6-mer frequency, TF over GST control); with ELK3, 1.17 fold enrichment (6-mer frequency, TF over GST control); with FEV it was 1.04 fold enrichment (6-mer frequency, TF over GST control); with ETV5, 1.11 fold enrichment (6-mer frequency, TF over GST control); in the test with HSF1 it was 1.02 fold enrichment (6-mer frequency, TF over GST control). For the same sequence, the binding signal with SPIC is 1.09 fold enrichment (6-mer frequency, TF over GST control); with ELF4, 1.16 fold enrichment (6-mer frequency, TF over GST control); with ELF3, 1.28 fold enrichment (6-mer frequency, TF over GST control); with CRX it was 1.08 fold enrichment (6-mer frequency, TF over GST control); in the test with ETV1 it was 1.03 fold enrichment (6-mer frequency, TF over GST control).
AACGTC: the binding signal with FLI1 was 1.07 fold enrichment (6-mer frequency, TF over GST control); with ELK1, 1.09 fold enrichment (6-mer frequency, TF over GST control); with GABPA, 1.1 fold enrichment (6-mer frequency, TF over GST control); with ERG, 1.07 fold enrichment (6-mer frequency, TF over GST control); with ELF1 it was 1.05 fold enrichment (6-mer frequency, TF over GST control); with EHF it was 1.12 fold enrichment (6-mer frequency, TF over GST control). The binding signal with SPI1 was 1.02 fold enrichment (6-mer frequency, TF over GST control); with SPIB, 1.13 fold enrichment (6-mer frequency, TF over GST control); with ELK3, 1.24 fold enrichment (6-mer frequency, TF over GST control); with FEV, 1.06 fold enrichment (6-mer frequency, TF over GST control); with ETV5, 1.04 fold enrichment (6-mer frequency, TF over GST control); with HSF1 it was 1.01 fold enrichment (6-mer frequency, TF over GST control). For the same sequence, the binding signal in the test with SPIC is 1.13 fold enrichment (6-mer frequency, TF over GST control); with ELF4 it was 1.09 fold enrichment (6-mer frequency, TF over GST control); with ELF3, 1.13 fold enrichment (6-mer frequency, TF over GST control); in the test with ETV1 it was 1.11 fold enrichment (6-mer frequency, TF over GST control).
